HP1b binding inh: HP1-beta chromodomain-methylated histone interaction inhibition; actives 0.56% (n = 390,000); AlphaScreen HP1-beta / biotin-H3K9me3 peptide binding; Potency, µM (highest dose often 114 µM), for inactives: top-dose activity change, negative = inhibition, usual class: inhibitors; AID 540317; note: potency is the fitted concentration of half-maximal effect; nearly all actives have a fitted effect of over 70% in size
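AlphaScreen: HP1-beta (50 nM) preformed 30 min with biotin-H3(1-18)K9me3 peptide (50 nM) in PBS pH 7.4, 0.01% Tween-20. Compound added for 30 min at RT, then streptavidin donor/nickel chelate acceptor beads (10 ug/mL) for 30 min.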
JMJD2A Tudor: inhibitors of human JMJD2A Tudor domain | O75164 | AlphaScreen JMJD2A-Tudor / H3K4me3 peptide binding | Potency, µM (highest dose often 114 µM), for inactives: top-dose activity change, negative = inhibition, usual class: inhibitors | actives 4.4% (n = 390,000) | AID 504339; note: potency is the fitted concentration of half-maximal effect; % is set by controls: 0 for no effect and ±100 for the full control effect; nearly all actives have a fitted effect of over 50% in size
PI5P4Ka inh: inhibitors of human PI5P4K alpha; P48426; AID 652105; actives 1.2% (n = 330,000); max response, %; PI5P4Kalpha enzyme, ADP-Glo luminescence, 60 min; stronger effect = lower value; active = max response of -50% or lower; inconclusive = between -30% and -50%; inactive = -30% or higher; note: value at the top dose of about 77 µM; % is set by controls: 0 for no effect and ±100 for the full control effect
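Compounds were pin-transferred onto PI5P4Kalpha and substrate in HEPES pH 7.4 buffer with EGTA, CHAPS and 5% DMSO. ATP (5 microM final) started the reaction, which ran 60 minutes at room temperature before ADP-Glo detection.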
L3MBTL1 inh: blocks human L3MBTL1 | AID 485360 | Potency, µM (series often up to 57.1 µM), without a hit: top-dose activity, negative = inhibition, hits mostly inhibitors | actives 0.66% (n = 230,000) | AlphaScreen L3MBTL1–H3K9me1 peptide binding; note: potency is the fitted concentration of half-maximal effect; % is set by controls: 0 for no effect and ±100 for the full control effect; nearly all actives have a fitted effect of over 60% in size
Target sequence (Q9Y468 whole entry, looked up): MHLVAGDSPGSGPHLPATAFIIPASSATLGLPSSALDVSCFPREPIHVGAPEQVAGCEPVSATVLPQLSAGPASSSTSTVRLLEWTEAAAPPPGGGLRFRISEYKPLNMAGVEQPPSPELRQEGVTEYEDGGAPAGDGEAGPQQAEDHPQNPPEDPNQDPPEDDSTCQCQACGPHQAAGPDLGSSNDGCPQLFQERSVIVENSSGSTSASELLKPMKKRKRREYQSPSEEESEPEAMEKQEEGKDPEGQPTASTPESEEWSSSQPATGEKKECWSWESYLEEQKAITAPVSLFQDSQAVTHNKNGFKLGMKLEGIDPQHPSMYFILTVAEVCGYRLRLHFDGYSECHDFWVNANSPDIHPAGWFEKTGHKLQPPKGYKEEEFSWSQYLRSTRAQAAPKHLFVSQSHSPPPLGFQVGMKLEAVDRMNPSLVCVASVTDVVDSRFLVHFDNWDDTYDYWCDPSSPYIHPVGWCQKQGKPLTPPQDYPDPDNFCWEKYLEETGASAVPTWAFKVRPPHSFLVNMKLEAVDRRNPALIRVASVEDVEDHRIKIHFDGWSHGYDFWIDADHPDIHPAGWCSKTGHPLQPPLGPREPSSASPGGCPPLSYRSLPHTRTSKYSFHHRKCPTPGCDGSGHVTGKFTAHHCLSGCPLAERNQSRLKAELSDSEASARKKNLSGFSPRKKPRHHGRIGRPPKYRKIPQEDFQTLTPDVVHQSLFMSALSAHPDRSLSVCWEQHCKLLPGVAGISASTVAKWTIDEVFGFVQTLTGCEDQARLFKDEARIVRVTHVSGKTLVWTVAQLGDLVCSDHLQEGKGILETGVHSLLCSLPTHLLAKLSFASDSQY
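L3MBTL1 (50 nM) pre-complexed 30 min with biotinylated H3(1-15)K9me1 peptide (75 nM), then compounds added for 30 min at room temperature; AlphaScreen streptavidin donor/nickel chelate acceptor beads (10 ug/mL final) read after 30 min dark incubation.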
G9a block: G9a (human) methyltransferase inhibition; Q96KQ7; G9a H3K9 monomethylation, AlphaScreen, 2 h; Potency, µM (doses to about 102 µM), inactives show at the highest dose activity, negative = inhibition, usual class: inhibitors; actives 8.8% (n = 350,000); note: potency is the fitted concentration of half-maximal effect; % is set by controls: 0 for no effect and ±100 for the full control effect; nearly all actives have a fitted effect of over 75% in size
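Using a bead-based AlphaScreen, monomethylated H3K9 product from 2 h room-temperature reactions (G9a 20 nM, peptide 500 nM, SAM 20 uM) was detected with 0.5 ug/mL rabbit anti-H3K9me1 antibody.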
BAZ2B block: inhibitors of human BAZ2B bromodomain; Q9UIF8; AlphaScreen BAZ2B-H3K14Ac peptide displacement; Potency, µM (top dose mostly 114 µM), for the others: at the highest dose activity change, negative = inhibition, actives largely listed as inhibitors; actives 4.4% (n = 360,000); AID 504333; note: potency is the fitted concentration of half-maximal effect; % is set by controls: 0 for no effect and ±100 for the full control effect; nearly all actives have a fitted effect of over 60% in size
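BAZ2B 50 nM plus b-H3(5-23)K14Ac 50 nM, PBS pH 7.4/0.01% Tween-20, 30 min RT; compound added (max 110 uM), 30 min RT; streptavidin donor/Ni-chelate acceptor beads 10 ug/mL final, 20 min dark; AlphaScreen read.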
Active calls of the source: *; ? = inconclusive; . = not tested or not shown; [ ] = dose if it differs, or a comment. Compounds with a hit are over-represented: about 11% of the library has one in this group of screens. Unless noted, calls come from the whole dose curve; as a rule, active = well fitted inhibition curve with a large enough effect; inconclusive = small, poorly fitted or top-dose-only effect; inactive = no such curve, though single readings can be large or run the other way.

SMILES | HP1b binding inh | JMJD2A Tudor | PI5P4Ka inh | L3MBTL1 inh | G9a block | BAZ2B block
CCCCN(CC)c1nc(-c2ccccc2F)nc2ccccc12 | 161% | 111% | . | . | 45%[59 µM] | 191%
S=c1[nH]nc(Cc2ccccc2)n1-c1ccc(Cl)cc1 | 1% | 79µM* | -7 | -6% | ? | -25%
COc1ccc(N2CCN(C(=O)CCC(=O)N3CC(C)Oc4ccc(C)cc43)CC2)cc1 (centres undefined) | -19% | ? | -4 | 2% | 45µM* | 40µM*
CC(=O)c1cccc(N=Nc2c(-c3ccccc3)[nH]n(-c3ccccc3)c2=O)c1 | 14µM* | ? | -2 | -7% | . | 5µM*
Cc1ccc(OC(C)C(=O)N2CCN(CCc3ccncc3)CC2)cc1C (centres undefined) | 17% | -30% | . | . | -27%[59 µM] | -4%
O=C(/C=C/c1ccccc1)c1ccc(O)cc1O | . | . | . | . | -24%[2.33 µM] | .
O=C(O)c1ccc(C(=O)C(=O)c2ccccc2)cc1 | 16% | -1% | -9 | . | 79µM* | -13%
O=C(NCc1cccc(Cl)c1)c1ccc2c(Cl)c3c(nc2c1)CCCC3 | 12% | -17% | . | . | -3%[59 µM] | -10%
CC(C)(C)OC(=O)N1CCCC1C(=O)NC1COC2CC(n3ccc(=O)[nH]c3=O)OC12 (centres undefined) | 50% | -10% | . | . | . | .
COc1ccc(C)cc1NC(=O)CNC(=O)[C@@H]1Cc2ccccc2CN1 | 29% | -12% | 0 | . | 45µM* | -6%[57.1 µM]
CCOc1ccc(CCNC(=O)c2cc3c(=O)n(C)c4ccccc4c3n2C)cc1OCC | 42% | -9% | . | . | ? | -17%
CN(C(=S)NC(=O)C12CC3CC(CC(C3)C1)C2)c1ccc(O)cc1 | 10µM* | 50µM* | -1 | -8% | . | .
NC1=NC(=O)/C(=C\c2ccco2)S1 | 56µM* | 50µM* | -96* | . | -44%[12.7 µM] | 79µM*
NC(=O)[C@@H]1CCCNc2c(I)cc([N+](=O)[O-])cc2C(=O)N[C@@H](CO)C(=O)N[C@@H](Cc2ccc(O)cc2)C(=O)N1 | 19% | -26% | -7 | 4% | 45µM* | -35%
COc1ccc(C2=NN(CCC(=O)NCCc3ccccc3)C(=O)CC2)cc1 | 27% | -8% | . | . | -2%[59 µM] | 3%
O=C(CSc1ccc2nnc(CCNS(=O)(=O)c3ccccc3)n2n1)Nc1ccccc1C(F)(F)F | 48% | -16% | . | . | -32%[59 µM] | -18%
COc1cc(/C=C2/C(=N)N3N=C(C)SC3=NC2=O)ccc1OS(=O)(=O)c1ccc(C)cc1 | 11% | -8% | -18 | . | 18% | -2%
CCOc1cc(/C=C2\C(=O)N(c3cccc(C(=O)O)c3)N=C2C(F)(F)F)ccc1OCC(=O)Nc1ccccc1OC | . | . | . | . | . | 50µM*
CNC(=S)N/N=C(\C)c1ccc2c(c1)OCO2 | 10% | -33% | -65* | -18% | ? | ?
CC(=O)C1=C(O)C(=O)OC1c1ccc(Cl)cc1 (centres undefined) | 13% | 14µM* | -16 | . | 50µM* | -12%
COc1ccccc1OCCCCN1CCCCC1 | 10% | -9% | -1 | -8% | 25% | -35%
CCS(=O)(=O)n1nc(-c2ccccc2)nc1NCc1ccco1 | 3% | -29% | . | -12% | 25µM* | -30%
COCCCNC(=O)C(C#N)c1nc2ccccc2nc1N1CCCC1 (centres undefined) | 34% | -6% | 13 | -10% | 40µM* | ?
O=C(CN1CCN(C(=O)c2ccco2)CC1)Nc1ccc2c(c1)OCCO2 | 26% | -3% | -2 | -1% | 50µM* | -27%
O=C(Cc1nc2ccccc2[nH]1)c1ccc(Cl)cc1 | 18% | -19% | -13 | . | 4% | -3%
SMILES | HP1b binding inh | JMJD2A Tudor | PI5P4Ka inh | L3MBTL1 inh | G9a block | BAZ2B block
COC(=O)c1ccc(CSc2nc3ccc(S(=O)(=O)N4CCOCC4)cc3[nH]2)cc1 | 11% | -32% | -4 | -13% | 14µM* | -28%
CCOc1ccc(-n2c(Cc3cc(=O)[nH]c(=O)[nH]3)nnc2SC(C)C)cc1 | 21% | -21% | -3 | -3% | -8%[59 µM] | 2%
CC(=O)Oc1ccc2c(=O)c(-c3ccccc3)coc2c1 | 0% | -9% | -12 | 5% | 8% | -23%
O=C1c2cccc3c([N+](=O)[O-])c(O)cc(c23)C(=O)N1Nc1ccccc1 | ? | ? | -61* | -17% | 20µM* | ?
O=C(OCc1ccccc1)c1ccccc1 | 90% | 67% | -5 | . | 30%[12.7 µM] | .
COc1ccc(-c2cc3c(nn2)-c2ccccc2C3=O)cc1 | -8% | 22µM* | ? | ? | -5% | -14%
O=C(Cn1cc(S(=O)(=O)c2ccccc2)c(=O)c2cc3c(cc21)OCO3)Nc1ccc(Cl)cc1 | 18% | -18% | . | . | 3%[59 µM] | -21%
CC(C)Oc1ccc(CNC(=O)CCCN2C(=O)c3cccnc3Oc3ccc(Cl)cc32)cc1 | 29% | -13% | . | . | -7%[59 µM] | 2%
O=C(NCCc1nc2ccccc2[nH]1)/C(=C/c1ccco1)NC(=O)c1ccc(Br)cc1 | 1% | -26% | 12 | -2% | 71µM* | -21%
COc1ccc(-c2csc(NC(=O)CSc3n[nH]c(C)n3)n2)cc1 | 15% | -15% | -15 | . | 6%[59 µM] | -14%
Cc1sc(-n2cccc2)c(C(C)NC(=O)Nc2ccccc2Cl)c1C (centres undefined) | 33% | ? | . | . | 3%[59 µM] | -18%
Cc1occc(=O)c1OC(=O)Nc1ccccc1 | 5% | 20µM* | 7 | . | ? | ?
Cc1ccc(C#N)c(SCc2ccccc2[N+](=O)[O-])n1 | 35% | 4% | 15 | -2% | ? | 4%
Oc1ccc(N=Nc2ccccc2-c2nn[nH]n2)c(O)c1 | -5% | ? | -63* | . | 35µM* | 50µM*
Cc1ccc(NC(=O)Cn2c(=O)n(Cc3ccc(F)cc3)c(=O)c3cccnc32)cc1C | 32% | -9% | . | . | -2%[59 µM] | -2%
CCCCn1nc(NC(=O)c2cccc(Cl)c2)c2cc3cccc(C)c3nc21 | 58% | 16% | . | . | 7%[59 µM] | 8%
O=[N+]([O-])c1ccc(CN2CCN(Cc3c[nH]c4ccccc34)CC2)cc1 | ? | 7.9µM* | -6 | -8% | 8.9µM* | 22µM*

High-throughput results (PubChem)
